These results are taken from PubChem BioAssay AID588453 (National Center for Advancing Translational Sciences (NCATS), 2011).

Molecules are shown by their SMILES. In all, about 390,000 compounds went through this assay and about 4,000 (1%) were called active. A call without a number means that no potency is given here. Not shown: some 4% with an inconclusive outcome. For the sample, actives were picked, then their nearest neighbours and some compounds at random. Values without a mark were called inactive. Calls come from the whole dose curve; as a rule, active = well fitted inhibition curve with a large enough effect; inconclusive = small, poorly fitted or top-dose-only effect; inactive = no such curve, though single readings can be large or run the other way.
Potency is the fitted concentration of half-maximal effect.

For this assay, the target named is Thioredoxin reductase 1, cytoplasmic (Rattus norvegicus) (UniProt O89049). As to the kind of experiment: qHTS Assay for Inhibitors of Mammalian Selenoprotein Thioredoxin Reductase 1 (TrxR1): qHTS. Note: nearly all actives have a fitted effect of over 65% in size. The conditions noted are these: recombinant rTrxR1, NADPH fluorescence consumption, selenite substrate; series mostly up to 114 µM. The essentials: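 Rat TrxR1 (90 nM in the dispensed reagent) was pre-reduced with 400 uM NADPH for 5 min at room temperature, then incubated with compound for 15 min. After 400 uM selenite was added, NADPH fluorescence (Ex 340/Em 450 nm) was followed for 8 min.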
Sequence of Thioredoxin reductase 1, cytoplasmic (Rattus norvegicus) (O89049 whole entry, looked up): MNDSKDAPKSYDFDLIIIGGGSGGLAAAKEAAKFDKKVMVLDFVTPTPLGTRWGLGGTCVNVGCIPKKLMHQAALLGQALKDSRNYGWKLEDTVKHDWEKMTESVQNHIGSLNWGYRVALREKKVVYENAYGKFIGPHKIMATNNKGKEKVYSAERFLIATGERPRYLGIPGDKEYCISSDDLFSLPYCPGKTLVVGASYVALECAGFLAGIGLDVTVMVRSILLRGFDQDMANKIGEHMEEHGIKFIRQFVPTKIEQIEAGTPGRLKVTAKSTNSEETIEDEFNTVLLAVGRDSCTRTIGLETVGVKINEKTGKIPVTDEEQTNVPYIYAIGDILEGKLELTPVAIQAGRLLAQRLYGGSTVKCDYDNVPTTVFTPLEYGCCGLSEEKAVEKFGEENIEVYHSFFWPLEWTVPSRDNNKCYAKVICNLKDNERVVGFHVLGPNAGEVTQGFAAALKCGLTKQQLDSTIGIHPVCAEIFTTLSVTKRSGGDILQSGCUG
(Quantitative high-throughput screening tests each substance at several concentrations.)
With `COc1cccc(CNC(=O)Cn2c(=O)c3cccn3c3ccc(F)cc32)c1OC`, the Potency result was “inactive”.

Take `CCOc1ccc(-c2ccc(SCC(=O)N3CCOCC3)nn2)cc1`: the Potency result was “inactive”.

Turning to `CC1(C)C/C(=N/Nc2ccc([N+](=O)[O-])cc2[N+](=O)[O-])C(C)(C)O1`, the Potency entry is “inactive”.

For `CCn1c(SC)nc(O)c(C(c2ccc(OC)c(O)c2)c2c(O)nc(SC)n(CC)c2=O)c1=O`, the Potency is 50.1 µM (active).

Regarding `COC(=O)c1cc(NC(=O)CCc2c(C)nc3c4c(C)cc(C)nc4nn3c2C)cc(C(=O)OC)c1`, the Potency result was “inactive”.

With `COCc1ccc(C(=O)N2CCc3c([nH]c4ccccc34)C2c2ccccn2)s1` (stereo unspecified), the Potency result is “inactive”.

As for `COc1cc(C2c3cc4c(cc3C(O)C3COC(=O)C23)OCO4)cc(OC)c1OC` (stereo unspecified), the Potency result was “inactive”.

For the compound `CCN(CC)/[N+]([O-])=N/Oc1cc(O/[N+]([O-])=N/N2CCCC2CO)c([N+](=O)[O-])cc1[N+](=O)[O-]` (stereo unspecified), the Potency result was “inactive”.

`O=C(/C=C/c1ccco1)NC(=S)N1CCCCC1`: the Potency was 28.2 µM (active).

Turning to `CN(C)c1nc(N)nc(CSc2ccccn2)n1`, the Potency entry was “inactive”.

Consider `CCOC(=O)c1cc2c(=O)n3ccccc3nc2n(CC2CCCO2)c1=NC(=O)c1ccc(C(C)(C)C)cc1` (stereo unspecified), for which the Potency result is “inactive”.

Take `CN(C)Cc1cn(-c2ccccc2)nc1-c1ccccc1`: the Potency entry is “inactive”.

Consider `O=C(CCS(=O)(=O)c1ccccc1)N(Cc1cccnc1)c1nc2c(F)cccc2s1`, for which the Potency was 3.98 µM (active).

For `Clc1cccc(-c2nc3nc4ccccc4nc3n2Cc2ccco2)c1`, the Potency is 7.94 µM (active).

As to `COc1ccc(-c2nc3sc(CCNS(=O)(=O)c4ccc(F)c(C)c4)c(C)n3n2)cc1`, the Potency entry was “inactive”.

In the case of `CCCN(CCC)c1c([N+](=O)[O-])c(=O)oc2ccccc12`, the Potency result was “inactive”.

In the case of `O=C1/C(=C\c2cccnc2)CN(Cc2ccccc2)C/C1=C\c1cccnc1`, the Potency was 50.1 µM (active).

With `O=C(/C=C/c1ccc([N+](=O)[O-])o1)NNC(=O)c1ccc(F)cc1`, the Potency is 3.16 µM (active).

On to `Cc1cccc(S(=O)(=O)c2cn(Cc3ccccc3)c3cc(N4CCOCC4)c(F)cc3c2=O)c1`, for which the Potency entry is “inactive”.

In the case of `CCOC(=O)N1CCN(C(c2cccnc2)c2ccc3cccnc3c2O)CC1` (stereo unspecified), the Potency is 0.398 µM (active).

In the case of `CCOc1ccc(NC(=O)CCc2c(C)nn(-c3ccc(N4CCCC4)nn3)c2C)cc1`, the Potency entry is “inactive”.

In the case of `COc1ccc(N2C(=O)CSC23C(=O)N(Cc2cccc(F)c2)c2ccccc23)cc1Cl` (stereo unspecified), the Potency result was “inactive”.

For `O=C(COC(=O)c1ccccc1OCCOc1ccccc1)Nc1cccc(Br)c1`, the Potency result is “inactive”.

As for `O=C(c1ccc(Br)cc1)N(Cc1cccs1)c1ccc(F)cc1`, the Potency entry was “inactive”.

As for `COc1ccccc1NC(=O)COC(=O)COc1ccccc1F`, the Potency result is “inactive”.

With `Cc1ccc2ncc(C(=O)Nc3ccc(OC(F)(F)F)cc3)c(=O)n2c1`, the Potency entry was “inactive”.

`Cc1c(Cl)cccc1NC(=O)C1CCCN(c2ncnc3onc(C)c23)C1` (stereo unspecified): the Potency entry was “inactive”.

For the compound `CCc1ccc(S(=O)(=O)N/N=C\c2ccc([N+](=O)[O-])o2)cc1`, the Potency is 14.1 µM (active).

With `O=C(NCc1ccccc1Cl)c1cccn1-c1nnc(N2CCCCC2)s1`, the Potency entry was “inactive”.

Regarding `CCOC(=O)N1CCc2c(sc3c2c(=O)n(-c2ccc(CC)cc2)c(=O)n3C)C1`, the Potency result was “inactive”.

On to `Cc1ccc(C=O)cc1Cl`, for which the Potency entry is “inactive”.

On to `Cc1cccc(-n2ccnc2SCC(=O)Nc2cc(C(F)(F)F)ccc2Cl)c1`, for which the Potency result was “inactive”.

Turning to `O=C(/C=C/Sc1ncn[nH]1)c1ccc(Cl)cc1`, the Potency is 0.447 µM (active).

On to `O=C1O/C(=C\c2ccc(O)cc2)C(O)=C1c1ccc(O)cc1`, for which the Potency entry is “inactive”.

As to `COc1ccc(-c2nc(CS(=O)CC(=O)N3CCc4ccccc4C3)c(C)o2)cc1` (stereo unspecified), the Potency is 7.94 µM (active).

On to `CCn1c(CNC(=O)C23CC4CC(CC(C4)C2)C3)nnc1SCC(=O)Nc1ccc(OC)cc1`, for which the Potency entry was “inactive”.

`COc1cc(OC)c(/C=C/c2ccnc3ccccc23)c(OC)c1`: the Potency result was “inactive”.

`CCOC(=O)c1c(C)oc2nc(C)nc(Nc3ccc(CC)cc3)c12`: the Potency result was “inactive”.

With `COc1cc2[nH]c(C)c(CCN3CCN(c4ccccc4)CC3)c2cc1OC`, the Potency result was “inactive”.

Take `O=[N+]([O-])c1ccc(/C=C/c2ccc3cccnc3c2)cc1`: the Potency result was “inactive”.

On to `CN(C)c1ccc(/C=C/c2sc3ccccc3[n+]2C)cc1`, for which the Potency entry is “inactive”.

As to `CCOc1ccccc1CNC(=O)c1cnc2c(-c3ccc(OCC)c(OCC)c3)c(C)nn2c1C`, the Potency entry is “inactive”.

For `Cc1ccc(-c2cc(C(=O)NN)n[nH]2)o1`, the Potency result was “inactive”.

On to `CC(=O)/C(C)=N/O`, for which the Potency entry was “inactive”.

For `CCOc1ccc(NC(=O)c2ncoc2-c2ccco2)cc1`, the Potency entry is “inactive”.

Turning to `CC(C)CCN(C(=O)Nc1ccc(Cl)c(Cl)c1)C(C)c1cccs1` (stereo unspecified), the activity change, negative = inhibition is 28.6% [at 57.1 µM].

In the case of `C(=Nc1ccc(/C=C/c2ccnc3ccccc23)cc1)Nc1ccc(/C=C/c2ccnc3ccccc23)cc1`, the Potency result was “inactive”.

As to `COc1ccccc1CN1CCNC(=O)C1CC(=O)N(C)CC1CCOCC1` (stereo unspecified), the Potency entry was “inactive”.

Turning to `N#Cc1cc2[nH]c(=O)c(=O)[nH]c2cc1[N+](=O)[O-]`, the Potency entry is “inactive”.

`Cc1ccc(-c2nnc(SCC(=O)NCc3ccccc3)nc2-c2ccc(C)cc2)cc1`: the Potency result was “inactive”.

As for `O=C1c2ccccc2C(=O)N1CCC(O)C[N+](=O)[O-]` (stereo unspecified), the Potency was 70.8 µM (active).

`CC(C)(C)OC(=O)N(Cc1ccco1)S(=O)(=O)c1ccccc1Br`: the Potency entry is “inactive”.

On to `C=CCSc1nnc(N2C(=O)C(O)=C(C(=O)c3ccco3)C2c2ccc(F)cc2)s1` (stereo unspecified), for which the Potency was 28.2 µM (active).

Turning to `O=C(COC(=O)[C@H](Cc1ccccc1)NC(=O)c1cccs1)Nc1cc(F)ccc1F`, the Potency entry is “inactive”.

In the case of `CSc1oc(-c2cccs2)nc1S(=O)(=O)c1ccc(Br)cc1`, the Potency result is “inactive”.

Regarding `C=COC(=O)N1CCN(/[N+]([O-])=N/Oc2ccc([N+](=O)[O-])cc2[N+](=O)[O-])CC1`, the Potency is 10 µM (active).

With `SCc1nc2ccc(Cl)cc2[nH]1`, the Potency result was “inactive”.

`COc1ccc(CCn2cc3c(c2-c2ccc(Br)cc2)c(=O)n(C)c(=O)n3C)cc1OC`: the Potency entry was “inactive”.

For `Cc1cc(F)ccc1NS(=O)(=O)c1ccc(-n2cccn2)cc1`, the Potency entry is “inactive”.

For `COc1ccccc1NC(=O)N(O)C1(C#N)CCCCC1`, the Potency entry was “inactive”.

As to `CCN(CC(=O)Nc1ccccc1OC)C(=O)Cn1cnc2ccccc2c1=O`, the Potency result is “inactive”.

Consider `Cc1ccc(Cl)cc1N(C)C(=O)C1CCCN(c2ncnc3onc(-c4ccc(F)cc4)c23)C1` (stereo unspecified), for which the Potency result was “inactive”.

`Nc1ncnc2nnsc12`: the Potency entry was “inactive”.

Take `CC1=C(C(=O)OCC2CCCCC2)C(c2c(F)cccc2Cl)CC(=O)N1` (stereo unspecified): the Potency result was “inactive”.

`Cn1cnc([N+](=O)[O-])c1Nc1ccccc1O`: the Potency entry was “inactive”.

With `Cc1noc(C)c1NC(=O)Nc1cccc2c1O[C@H](CN(C)C(=O)Nc1ccccc1)[C@@H](C)CN([C@H](C)CO)C2=O`, the Potency entry is “inactive”.

For `COc1cccc2sc(N(CCCN(C)C)C(=O)CCS(=O)(=O)c3ccccc3)nc12`, the Potency was 1.58 µM (active).

`Cc1ccc(-c2cc(C(F)(F)F)c(C#N)c(SCC(=O)Nc3ccccc3)n2)cc1`: the Potency entry was “inactive”.

Consider `COC(=O)c1nc(NC(=O)c2ccccc2)n[nH]1`, for which the Potency is 56.2 µM (active).

As for `COc1cccc(NC(=O)COC(=O)/C=C/c2ccco2)c1`, the Potency is 39.8 µM (active).

Take `COC(=O)c1sc(NC(=O)COC(=O)C2CCC2)c(C(=O)OC)c1C`: the Potency result is “inactive”.

As to `C=CCN1C(=O)C(O)(CC(=O)c2ccc(Cl)cc2)c2ccccc21` (stereo unspecified), the Potency was 35.5 µM (active).

In the case of `Cc1cccc(NC(=O)c2nc(S(=O)(=O)Cc3ccccc3)ncc2Cl)c1`, the Potency was 5.62 µM (active).

For the compound `O=C(Cn1c(-c2cccs2)cc2ccccc21)NCCc1ccc(Cl)cc1`, the Potency entry was “inactive”.

For the compound `COc1cn(CC(=O)Nc2cccc(C)c2C)c(CN2CCCCC2)cc1=O`, the Potency entry was “inactive”.

Regarding `CC(C)(C)n1ncc2c(=O)n(Cc3ccc(C(=O)c4ccccc4)cc3)cnc21`, the Potency result was “inactive”.

In the case of `CCOc1ccccc1NC(=O)CCS(=O)(=O)c1cccc2nsnc12`, the Potency entry is “inactive”.

For the compound `CCCCNC(=O)Cn1c(SCc2cccc(Cl)c2)nc2ccncc21`, the Potency entry was “inactive”.

`Cc1cccc(-n2ncc(C(=O)N3CCC(C)CC3)c2C2CCN(C(=O)OC(C)(C)C)CC2)c1`: the Potency result was “inactive”.

As to `O=C(CCC1N=C2c3ccccc3N=C(SCc3ccccc3F)N2C1=O)NCCc1ccccc1` (stereo unspecified), the Potency entry is “inactive”.

For the compound `CCOC(=O)c1ccc(N2C(=O)CC(N3CCC(C(=O)OCC)CC3)C2=O)cc1` (stereo unspecified), the Potency result is “inactive”.

Take `NC1CCN(O)C1=O` (stereo unspecified): the Potency entry is “inactive”.

Take `Cc1cccc(NC(=O)CN2CCCN(S(=O)(=O)c3ccc(Br)s3)CC2)c1`: the Potency was 12.6 µM (active).

`COc1ccc(N=Nc2c(-c3ccc(OC)cc3)[nH]oc2=O)cc1`: the Potency result is “inactive”.

Regarding `Cc1cccc(N2CCN(C(=O)CCn3c(=O)c4cccn4c4cccnc43)CC2C)c1` (stereo unspecified), the Potency result is “inactive”.

As to `CCOC(=O)c1c(NC(=O)CCl)sc(C(=O)N(CC)CC)c1C`, the Potency is 31.6 µM (active).

Take `CC1(C)N=C(SCc2ccccc2Cl)c2ccccc2N1`: the Potency result is “inactive”.

On to `O=C(O)CCc1cccnc1`, for which the Potency entry was “inactive”.

As to `C=Cc1ccc(Cn2c(C(=O)OC)cc3sc(C)cc32)cc1`, the Potency entry is “inactive”.

For `CCOc1ccc(N(Cc2ccccc2)C(=O)c2nc(S(C)(=O)=O)ncc2Cl)cc1`, the Potency is 2.24 µM (active).

Take `COc1cccc(C(=O)Oc2cc(C)[nH]c(=O)c2[N+](=O)[O-])c1`: the Potency entry is “inactive”.

Regarding `COc1ccc(C(=O)COC(=O)CCCC(=O)Nc2cc(C(F)(F)F)ccc2Cl)cc1`, the Potency result is “inactive”.

For the compound `O=C(NCCN1CCN(C(=O)c2cccc([N+](=O)[O-])c2)CC1)C(=O)NCc1ccc(Cl)cc1`, the Potency entry was “inactive”.

In the case of `COc1ccc(-c2nc3c(c(SCC(=O)Nc4ccc(C(=O)O)cc4)n2)Cc2ccccc2O3)cc1`, the Potency entry is “inactive”.

With `CN(CCC#N)c1ccc(C=O)cc1`, the Potency result was “inactive”.

For `Cc1ccc(S(=O)(=O)c2cn(Cc3ccccc3)c3cc(N4CCCC4)c(F)cc3c2=O)c(C)c1`, the Potency result was “inactive”.

On to `OCC(CO)(CO)NCc1ccc(-c2ccccc2)cc1`, for which the Potency entry was “inactive”.

In the case of `Nc1nc(Sc2ncccc2[N+](=O)[O-])n[nH]1`, the Potency result was “inactive”.

As to `CN(C)c1cc2c(Nc3ccc4c(cnn4Cc4ccccc4)c3)ncnc2cn1`, the Potency result was “inactive”.

`Cc1cc(C)c(NC(=O)c2cc3sc(Cl)cc3n2C)c(C)c1`: the Potency entry was “inactive”.

In the case of `Cc1cccc(NC(=O)CSc2nc3c([nH]c4ccccc43)c(=O)n2-c2cc(C)cc(C)c2)c1`, the Potency result is “inactive”.
